In PubChem BioAssay (NCATS):
Results filed as inconclusive are left out. Where a call stands in place of a potency, no number is given. The source made the active and inactive calls. The call rests on the fitted dose curve; in most records, active means well fitted curve in the direction sought with a large enough effect; inconclusive means small, poorly fitted or top-dose-only effect, or another doubt; inactive means no such curve, though single readings can be large; an effect the other way counts as inactive or inconclusive.

What was measured:
[1] = molecular target: Calcium and integrin-binding protein 1 (Homo sapiens) (UniProt Q99828); assay: Primary qHTS for Identification of Calcium Integrin Binding Protein 1 (CIB1) Competitor (AID 1508620); conditions: CIB1-GST / FITC-alphaIIb peptide fluorescence polarization; series mostly up to 57.7 µM;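 further: GST tagged CIB1 binding a fluorescein labelled alphaIIb integrin peptide tracer; top concentration of the series differs between compounds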
Calcium and integrin-binding protein 1 (Homo sapiens), sequence (Q99828 whole entry, looked up): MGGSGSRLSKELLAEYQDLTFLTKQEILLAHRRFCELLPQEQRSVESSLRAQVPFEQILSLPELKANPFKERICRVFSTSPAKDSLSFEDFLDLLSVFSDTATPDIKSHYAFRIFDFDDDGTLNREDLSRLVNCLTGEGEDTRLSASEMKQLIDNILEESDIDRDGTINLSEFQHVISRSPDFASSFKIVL
How it was run: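 CIB1-GST (1 uM final) and compound incubated 15 min at room temperature before adding FITC-alphaIIb peptide tracer (100 nM final). Competition for binding read by fluorescence polarization (ex 480, em 540) after another 15 min at room temperature.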

[2] = Primary qHTS for small molecule stabilizers of the endoplasmic reticulum resident proteome: Secreted ER Calcium Modulated Protein (SERCaMP) assay (AID 1508630); conditions: SH-SY5Y GLuc-SERCaMP (Gaussia luciferase released on ER calcium loss) secretion, thapsigargin, luminescence; series mostly up to 38.4 µM; further: potency means the concentration at half of the fitted maximal effect
How it was run: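 The SH-SY5Y reporter protocol was run at 3 concentrations up to 38.3 uM (primary) or 11 concentrations (follow-up): 16 h compound, 100 nM thapsigargin for 4 h, then extracellular luciferase luminescence.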

Compound | Potency [1] | Potency [2]
C[C@@H](O[C@H]1OCCN(Cc2n[nH]c(=O)[nH]2)[C@@H]1c1ccc(F)cc1)c1cc(C(F)(F)F)cc(C(F)(F)F)c1 | inactive | inactive
CNc1nc(Nc2ccc(C(=O)N3CCOCC3)cc2OC)ncc1Cl | inactive | inactive
COc1ccc(CCN(C)CCCOc2ccc(S(=O)(=O)c3[nH]c4ccccc4c3C(C)C)cc2)cc1OC | inactive | inactive
COC1CCC(C(=O)c2ccc3nc4c(cc3c2)CCCO4)CC1 (centres undefined) | inactive | inactive
Cc1cc2c(cc1C1(c3ccc(C(=O)O)cn3)CC1)C(C)(C)CCC2(C)C | inactive | inactive
CCN1CCN(c2ccc(Nc3cc(N(C)C(=O)Nc4c(Cl)c(OC)cc(OC)c4Cl)ncn3)cc2)CC1 | inactive | inactive
Cc1ccc(S(=O)(=O)OCC(=O)Nc2ccc(C(=O)O)c(O)c2)cc1 | inactive | inactive
CCOC(=O)N1c2ccc(C(F)(F)F)cc2[C@@H](N(Cc2cc(C(F)(F)F)cc(C(F)(F)F)c2)C(=O)OC)C[C@H]1CC | inactive | inactive
CC(=O)Nc1cccc(-n2c(=O)n(C3CC3)c(=O)c3c(Nc4ccc(I)cc4F)n(C)c(=O)c(C)c32)c1 | inactive | inactive
CN(C)c1nc(Cc2ccc(NC(=O)c3ccc(C(F)(F)F)cc3)cc2)nc(N(C)C)c1CC(=O)O | inactive | inactive
CC[C@]1(O)C[C@H]2CN(CCC3=c4ccccc4=N[C]3[C@@](C(=O)OC)(c3cc4c(cc3OC)N(C)[C@H]3[C@@](O)(C(N)=O)[C@H](O)[C@]5(CC)C=CCN6CC[C@]43[C@@H]65)C2)C1 | inactive | inactive
CCC(c1ccc(O)cc1)C(CC)c1ccc(O)cc1 (centres undefined) | inactive | inactive
C=CC(=O)Nc1cccc(Sc2nc(Nc3ccc(N4CCN(C)CC4)cc3)ncc2Cl)c1 | inactive | inactive
CCNC(=O)Nc1ccc(Oc2ncnc(N)c2C=NOC)cc1Cl | inactive | inactive
COc1cc(Cl)cn2c(-c3cccc(NC4CNC4)n3)cnc12 | inactive | inactive
O=C(O)CCC=CCC[C@@H]1[C@H](N2CCCCC2)[C@@H](O)C[C@@H]1OCc1ccc(-c2ccccc2)cc1 | inactive | inactive
C=CC[N+]1([C@H]2C[C@H]3[C@@H]4CC[C@H]5C[C@H](O)[C@@H](N6CCOCC6)C[C@]5(C)[C@@H]4CC[C@]3(C)[C@H]2OC(C)=O)CCCC1 | inactive | inactive
CN(C)c1ccccc1CN1CCCN(Cc2ccccc2N(C)C)C1c1ccncc1 | inactive | inactive
Cc1cccc(Nc2nc(N[C@@H]3CCCC[C@H]3N)ncc2C(N)=O)c1 | inactive | inactive
C[C@@H]1CCO[C@H]2Cn3cc(C(=O)NCc4ccc(F)cc4F)c(=O)c(O)c3C(=O)N12 | inactive | inactive

Compound | Potency [1] | Potency [2]
CCOC(=O)N1CCN([N+]([O-])=NOc2cc(ON=[N+]([O-])N3CCN(C(=O)OCC)CC3)c([N+](=O)[O-])cc2[N+](=O)[O-])CC1 | inactive | inactive
CCCCCCCCCCCCCCCC(=O)O[C@H]1[C@@H](O)[C@@H](O)[C@@H]([C@H](NC(=O)[C@@H]2C[C@@H](CCC)CN2C)[C@H](C)Cl)O[C@@H]1SC | inactive | inactive
NC1(C(=O)N[C@@H](CCO)c2ccc(Cl)cc2)CCN(c2ncnc3[nH]ccc23)CC1 | inactive | inactive
CC[C@@H]([C@H](C)O)n1ncn(-c2ccc(N3CCN(c4ccc(OCC5CO[C@@](Cn6cncn6)(c6ccc(F)cc6F)C5)cc4)CC3)cc2)c1=O (some centres undefined) | inactive | inactive
Clc1ccc(COC(Cn2ccnc2)c2ccc(Cl)cc2Cl)c(Cl)c1 (centres undefined) | inactive | inactive
CC(=O)NCCC(=O)N[C@@H](CCC(N)=O)C(=O)N[C@@H](CO)C(=O)N[C@@H](CCC(N)=O)C(=O)N[C@@H](CCC(N)=O)C(=O)N[C@H](C(=O)N[C@@H](Cc1ccccc1)C(=O)N[C@]1(C)CCCCCCC=CCCC[C@@](C)(C(=O)N[C@@H](CCC(N)=O)C(=O)N[C@@H](CC(N)=O)C(N)=O)NC(=O)[C@H](CC(C)C)NC(=O)[C@H](CC(C)C)NC(=O)[C@@H](CCCNC(=N)N)NC(=O)[C@H](Cc2c[nH]c3ccccc23)NC(=O)[C@H](CC(C)C)NC(=O)[C@H](CC(N)=O)NC1=O)[C@H](C)O | inactive | inactive
COc1cc([C@H]2Oc3cc([C@H]4Oc5cc(O)cc(O)c5C(=O)[C@H]4O)ccc3O[C@H]2CO)ccc1O |  | inactive
Oc1cc(O)cc(C=Cc2ccc(O)c(O)c2)c1 | inactive | inactive
COc1ccc(-c2cc(=O)c3c(O)cc(O[C@@H]4O[C@H](CO[C@@H]5O[C@@H](C)[C@H](O)[C@@H](O)[C@@H]5O)[C@@H](O)[C@H](O)[C@@H]4O)cc3o2)cc1O |  | inactive
CCC(=C(CC)c1ccc(O)cc1)c1ccc(O)cc1 |  | inactive
CC1=C[C@@H]2[C@@H]([C@@H](O)C[C@@]3(C)[C@H]2C[C@@H](C)[C@]3(O)C(=O)CO)[C@@]2(C)Cc3cnn(-c4ccccc4)c3C=C12 |  | inactive
CCCCN(CCCC)CC(O)c1cc(Cl)cc2c1-c1ccc(Cl)cc1C2=Cc1ccc(Cl)cc1 (centres undefined) | inactive | inactive
CC1(COc2ccc3c(c2)ncn3-c2ccc3cccc(N4CCC(N)CC4)c3n2)COC1 | inactive | inactive
CO[C@H]1/C=C\O[C@@]2(C)Oc3c(C)c(O)c4c(O)c(c(C=NN5CCN(C6CCCC6)CC5)c(O)c4c3C2=O)NC(=O)C(C)=CC=C[C@H](C)[C@H](O)[C@@H](C)[C@@H](O)[C@@H](C)[C@H](OC(C)=O)[C@H]1C | inactive | inactive
CC(C)Oc1cc(Nc2nc(N[C@@H](C)c3ccc(F)cn3)ncc2Cl)[nH]n1 | inactive | inactive
C[C@@H](NC(=O)c1ncnc(N)c1Cl)c1ncc(C(=O)Nc2cc(C(F)(F)F)c(Cl)cn2)s1 | inactive | inactive
COc1ccc2c(c1)CC[C@H]1[C@@H]2CC[C@]2(C)[C@@H](NCCCCCCN3C(=O)C=CC3=O)CC[C@H]12 | inactive | inactive
Cn1c(=O)c(-c2c(Cl)cccc2Cl)cc2cnc(Nc3cccc(C(=O)O)c3)nc21 | inactive | inactive
NCc1c[nH]c(=S)n1[C@H]1CCc2c(F)cc(F)cc2C1 | inactive | inactive
NC(=O)c1noc([C@H](CCCC2CCCCC2)CC(=O)NO)n1 | inactive | inactive

Compound | Potency [1] | Potency [2]
O=c1[nH]c(=O)n([C@H]2C[C@@H](O)[C@@H](CO)O2)cc1C(F)(F)F | inactive | inactive
COc1cc2nc(-c3cc(F)ccc3O)nc(N[C@@H]3CNC[C@@H]3C(C)(C)O)c2cc1OC | inactive | inactive
CN1CCN(c2cccc(Nc3nc4c(-c5ccc(S(C)(=O)=O)cc5)cccn4n3)c2)CC1 | inactive | inactive
CCC[C@@H](NC(=O)[C@@H]1[C@H]2CCC[C@@H]2CN1C(=O)[C@@H](NC(=O)[C@@H](NC(=O)c1cnccn1)C1CCCCC1)C(C)(C)C)C(=O)C(=O)NC1CC1 | inactive | inactive
O=[N+]([O-])c1ccc(Nc2ccccc2-c2ccccc2)c2nonc12 | inactive | inactive
Cc1ccccc1C(C(=O)NC1CCCCC1)N(C(=O)CNc1ccc(C#N)cc1)c1cccc(F)c1 (centres undefined) | inactive | inactive
NC(=O)c1ncn([C@@H]2O[C@H](CO)[C@@H](O)[C@@H]2O)n1 | inactive | inactive
NCC1CCC(C(=O)O)CC1 (centres undefined) | inactive | inactive
CCCCc1ccc(NS(=O)(=O)c2ccc(C)c(C(=O)N3CCN(c4cccc(C)c4C)CC3)c2)cc1 | inactive | inactive
CC1(C)CC(=O)c2c(C(F)(F)F)nn(-c3ccc(C(N)=O)c(NC4CCC(O)CC4)c3)c2C1 (centres undefined) | inactive | inactive
Cc1c(C(=O)Nc2ccc(N3C[C@@H](C)O[C@@H](C)C3)nc2)cccc1-c1ccc(OC(F)(F)F)cc1 | inactive | inactive
Cc1cccc2c1CC[C@H](CN1CCC(c3c(Cl)cccc3Cl)CC1)C[C@@H]2O | inactive | inactive
CN(C)S(=O)(=O)c1ccc2c(c1)C(=Cc1cc3c([nH]1)CCCC3)C(=O)N2 | inactive | inactive
C[C@@H]1[C@H](O)[C@@H](C)C=CC=CC=CC=CC=CC=CC=C[C@H](O[C@@H]2O[C@H](C)[C@H](O)[C@H](N)[C@@H]2O)C[C@@H]2O[C@](O)(C[C@@H](O)C[C@@H](O)[C@H](O)CC[C@@H](O)C[C@@H](O)CC(=O)O[C@H]1C)C[C@H](O)[C@@H]2C(=O)O | inactive | inactive
CCc1cccc(CC)c1NC(=O)N1Cc2[nH]nc(NC(=O)c3ccc(N4CCN(C)CC4)cc3)c2C1 | inactive | inactive
O=C(O)C1=NC(C(=O)O)CC(C=CN2c3cc(O)c(OC4OC(CO)C(O)C(O)C4O)cc3CC2C(=O)O)=C1 (centres undefined) |  | inactive
COc1cc(C=CC(=O)O)ccc1O |  | inactive
C[C@@H]1CC=CC=CC=CC=C[C@@H](O[C@@H]2O[C@H](C)[C@@H](O)[C@H](N)[C@H]2O)C[C@@H]2O[C@](O)(C[C@@H](O)C[C@@H]3O[C@@H]3C=CC(=O)O1)C[C@H](O)[C@@H]2C(=O)O | inactive | inactive
COc1cc(Nc2nc3ccccc3nc2NS(=O)(=O)c2ccc(NC(=O)c3ccc(C)c(OC)c3)cc2)cc(OC)c1 | inactive | 8.41 µM (active)
CCC=CC[C@H]1C(=O)CC[C@@H]1CC(=O)OC | inactive | inactive
